Source: PubChem BioAssay (National Center for Advancing Translational Sciences (NCATS))
SARS PLpro yeast: qHTS of Yeast-based Assay for SARS-CoV PLP; S. cerevisiae expressing SARS-CoV PLpro, growth rescue; Potency, µM (doses to about 32.9 µM), without a hit: at the highest dose activity, positive = growth rescue, hits mostly activators; 330,000 tested, 0.19% active; AID 485353, 2010; calls by dose curve; further: 0% is about no effect; nearly all actives have a fitted effect of over 55% in size
NS1 function inh: qHTS Assay for Inhibitors of Influenza NS1 Protein Function; AID 2326, 2010; Potency, µM (top dose mostly 46.1 µM), inactives show at the highest dose activity, positive = more growth; 270,000 tested, 0.4% active; calls by dose curve; further: actives are rising curves; nearly all actives have a fitted effect of over 50% in size
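Recovery from NS1-induced slow growth read by OD600 in budding yeast switched to galactose assay medium (pH 6.0, -URA) at 1:100 dilution. Compound 23 nl per well; the matching strain lacking NS1 serves as control.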
Pf growth 96h: Primary qHTS for delayed death inhibitors of the malarial parasite plastid, 96 hour incubation | P. falciparum luciferase reporter growth, 96 h | Potency, µM (titrated, usually from 28.7 µM), inactives show at the highest dose activity change, negative = inhibition, hits mostly inhibitors | 320,000 tested, 6.9% active; further: on the % scale 0 is the no-effect control and ±100 the full control effect
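Plates of compound plus infected erythrocytes (2% hematocrit, 0.05% parasitemia final) incubate 96 hours, 37 C, 5% CO2. Detection reagent added; reduced luminescence from the parasites' luciferase reporter flags inhibition.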
AMA1-RON2 inh: qHTS for Inhibitors of AMA1-RON; Towards Development of Antimalarial Drug Lead: Primary Screen; 360,000 tested, 0.2% active; AID 720542, 2013; Potency, µM (highest dose often 58.2 µM), without a hit: top-dose activity change, negative = inhibition, most hits filed as inhibitors; AlphaScreen AMA1-biotinylated RON2 peptide binding;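 further: 0% = vehicle wells and -100% = peptide control; nearly all actives have a fitted effect of over 45% in size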
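AMA1 (3D7) with his tag at 25 nM final met compounds first, then biotinylated RON2 peptide at 25 nM; detection used donor plus acceptor beads, 10 µg/mL apiece, read by AlphaScreen after 30 min at room temperature.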
HCV inhibitor: qHTS Assay for Inhibitors of Hepatitis C Virus (HCV) | Huh7.5.1 HCVcc-Cre infection, luciferase reporter, 44 h | Potency, µM (doses to about 41.8 µM), for the others: at the highest dose activity change, negative = inhibition, most hits filed as inhibitors | 340,000 tested, 3.4% active | AID 651820, 2012; further: on the % scale 0 is the no-effect control and ±100 the full control effect
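1,000 cells/well; 4 h culture; + compound; + HCVcc-Cre (~0.5 moi); 44 h; luciferase substrate, RT 15 min; read 15 sec.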
Pf growth 48h: Primary qHTS for delayed death inhibitors of the malarial parasite plastid, 48 hour incubation. P. falciparum luciferase growth in erythrocytes, 48 h. Potency, µM (doses to about 28.7 µM), without a hit: top-dose activity change, negative = inhibition, most hits filed as inhibitors. 310,000 tested, 5.9% active; further: on the % scale 0 is the no-effect control and ±100 the full control effect
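Firefly luciferase activity from engineered P. falciparum reports growth; inhibitors lower the luminescent signal. Cultures contained 2% hematocrit erythrocytes at 0.1% final parasitemia.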
* marks the source's active call; other numbers are inactive results; i = inactive; ? = inconclusive; . = no result given; [ ] = dose if it differs, or a comment. Hits are enriched below; roughly 12% of the tested compounds scored in any of these assays. Unless noted, the call rests on the fitted dose curve; in most records, active means well fitted curve in the direction sought with a large enough effect; inconclusive means small, poorly fitted or top-dose-only effect, or another doubt; inactive means no such curve, though single readings can be large; an effect the other way counts as inactive or inconclusive. Potency means the concentration at half of the fitted maximal effect.

SMILES	SARS PLpro yeast	NS1 function inh	Pf growth 96h	AMA1-RON2 inh	HCV inhibitor	Pf growth 48h
CC(=O)Nc1nc(-c2ccc([N+](=O)[O-])cc2)cs1	-7%	.	-14%	-2%	10%	24%
O=C1NCC(Nc2ccccc2Cl)C(=O)N1 (configuration not stated)	.	.	.	3%	12%	.
CCN1CCN(c2cc(C)c3cc(NC(=O)c4cnccn4)ccc3n2)CC1	-6%	-32%	-20%	0%	-20%	.
O=C1C[C@H]2OCC=C3CN4CC[C@@]5(C(=O)O)[C@H](N1)C2[C@H]3C[C@H]45 (some centres not stated)	.	1%	.	.	.	.
CCOC(=O)COc1cc(Br)c(C2NC(=O)NC(C)=C2C(C)=O)cc1OCC (configuration not stated)	0%[6.58 µM]	6%	9.3µM*	17%	.	.
CC1=CC(C)(C)N2C(=O)C3(C(C#N)=C(N)OC4=C3C(=O)CC(C)(C)C4)c3cc(C)cc1c32 (configuration not stated)	2%	-4%	13µM*	0%	13%	.
O=C(NC1CC1)C1CCN(c2ncccn2)CC1	1%	4%	18%	2%	7%	14%
O=C(NN=Cc1cc([N+](=O)[O-])ccc1O)c1cccc2ccccc12	.	.	.	58%	?	.
COCCNC(=O)C1CCCN(S(=O)(=O)c2cccc3nsnc23)C1 (configuration not stated)	5%	25%	?	0%	1%	-1%
CCOC(=O)C1(c2ccccc2)CCN(CCC(C#N)(c2ccccc2)c2ccccc2)CC1	.	.	1.9µM*	-20%	-58%	1.9µM*
COc1ccc(CSCC(=O)Nc2ccccc2)cc1[N+](=O)[O-]	-1%	-2%	59%	8%	-3%	18%
COc1ccc(-c2cnc(OC(C)(C)C)nc2OC(C)(C)C)cc1OC	-1%	-2%	.	-2%	?	10µM*
Cc1ccc(CNC(=O)c2cc3ccccc3oc2=O)cc1	.	.	.	0%	6%	.
Cc1noc(C)c1COc1cccc(C(=O)Nc2ccc(Br)cc2F)c1	-9%	.	.	-8%[11.6 µM]	2.8µM*	.
Cc1cc(C(=O)CSc2cccc[n+]2[O-])c(C)n1-c1ccc(Br)cc1	-1%	.	6.6µM*	.	.	17%
Nc1ccc(C(=O)Nc2ccc(OC(F)(F)C(F)F)c(NC(=O)c3ccc(N)cc3)c2)cc1	4%	22%	?	-11%	6.3µM*	-29%
COCCNC(=O)c1c(N)n(-c2cccc(C)c2)c2nc3ccccc3nc12	-2%	-52%	?	34%	11µM*	?
O=C1CSC(c2ccc([N+](=O)[O-])cc2)N1c1ccc(O)cc1 (configuration not stated)	3%	8%	i	4%	21%	?
O=C(N/N=C1\CC2CC=CC12)c1ccccc1Cl (configuration not stated)	3%	.	14%	25%	15%	-15%
CCN(Cc1ccccc1)C(=O)CCNS(=O)(=O)c1ccc2c(c1)CC(C)N2C(C)=O (configuration not stated)	0%	-5%	?	-2%	?	8%
CC(C)c1ccc(Nc2nc(CC(=O)O)cs2)cc1	1%	.	52%	12%	23%	273%
O=C1C=C(Nc2ccc(Cl)cc2)CC(c2ccco2)C1 (configuration not stated)	2%	-4%	?	5%	?	9.3µM*
COc1ccc(NS(=O)(=O)N2CCOCC2)cc1	2%	6%	?	-6%	11%	?
COCCNC(=O)CSc1nc2cc3c(cc2c(=O)n1Cc1ccco1)OCO3	-4%	5%	23%	-5%	?	15%
CCOC(=O)C1=NN(c2ccc(Cl)cc2)C(c2ccccc2)CC1=O (configuration not stated)	4%	-4%	?	-19%	9%	9.3µM*
SMILES	SARS PLpro yeast	NS1 function inh	Pf growth 96h	AMA1-RON2 inh	HCV inhibitor	Pf growth 48h
COc1ccc(S(=O)(=O)N2CCCC(C(=O)NCCC(C)C)C2)cc1 (configuration not stated)	-5%	.	-5%	4%	-5%	?
O=C(Nc1ccc(F)cc1)C(Sc1nc2ccccc2[nH]1)c1ccccc1 (configuration not stated)	6%	0%	?	-2%	?	?
CCOc1cc(C=NNC(=O)N(c2ccccc2)c2ccccc2)ccc1O	.	.	.	-17%	.	.
O=C(N/N=C/C(Cl)=C\c1ccccc1)c1ccco1	-4%	-60%	3.7µM*	12%	-16%	1.9µM*
Cc1ccc(Nc2nc3ccccc3c(=O)[nH]2)cc1C	2%	.	0%	0%	-5%	?
Cc1ccc(OC(=O)C2CSC3(C)CCC(=O)N23)c(Br)c1 (configuration not stated)	-2%	.	5.9µM*	-5%	14%	23%
O=C(COc1ccc(Cl)cc1)NCc1nnc(SCC(=O)NC2CCCC2)o1	.	-1%	4.1µM*	18%	1%	?
Cc1ccc2cc(CN(Cc3nnnn3C3CCCCC3)CC3CCCO3)c(=O)[nH]c2c1 (configuration not stated)	1%	-31%	-10%	-6%	-21%	?
CCCCCCC(=O)N1C/C=C\C(c2ccc(OC)cc2)N(Cc2ccc(F)cc2)C(=O)[C@H]1Cc1ccccc1 (some centres not stated)	-9%	7%	7.4µM*	-2%	-20%[8.37 µM]	9.3µM*
COc1ccc(-c2csc3ncnc(N4CCN(c5ccccc5Cl)CC4)c23)cc1	-4%	0%	?	-15%	?	?
COC(=O)C1=C(Nc2ccc(C)cc2)C=C(C)C(C(=O)OC)C1c1ccc(OC)cc1 (configuration not stated)	-34%	4%	?	-1%	?	4.1µM*
CN(CC(=O)Nc1ccccc1Br)C(=O)c1cc(S(=O)(=O)N(C)C)ccc1N1CCCC1	.	.	8%	-6%	9%	?
Cc1ccc(NC(=O)CSc2nc3sc(C)cc3c(=O)n2C)cc1	-1%	-38%	9.3µM*	25%	-23%	?
O=S(CC(O)COCc1ccc(Cl)cc1)c1ccccn1 (configuration not stated)	2%	4%	.	-7%	6%	7%
CCOc1ccc2[nH]c(=O)c(CN(CCN3CCCC3)C(=S)Nc3ccccc3OCC)cc2c1	0%	3%	?	-3%	?	6.6µM*
CCN(CC(=O)Nc1ccccc1OC)C(=O)CSCC(=O)Nc1cccc(C)c1	.	.	.	12%	-4%	.
COc1ccc(/C=N/N=C/c2ccc(OC)c(O)c2)cc1O	2%	4%	7%	0%	6%	?
Cc1ccc(CSCC(=O)N(C)CC(=O)Nc2c(Cl)cccc2Cl)cc1	-3%	.	?	-18%	0%	10µM*
CCN(C(=O)CCS(=O)(=O)c1cccc2nonc12)c1ccc(C)c(C)c1	9%	3%	?	0%	9%	-16%
Cc1ccc2nc(NCCCO)nc(-c3ccccc3)c2c1	10%	-13%	?	2%	?	.
